The record followed here is PubChem BioAssay (Tox21).

“And” between values parts separate entries of the source, which are not always exact repeats. Equal values may be shown once. The source holds several records for some structures; these can differ, active in one and inactive in another. The source made the active and inactive calls. Unless noted, calls follow the shape of the dose curve; as a rule, active = well fitted curve in the direction sought with a large enough effect in the repeat runs; inconclusive = weak or mixed curves; inactive = no such curve, though single readings can be large; an effect the other way counts as inactive or inconclusive.

Assay [1] can be described thus: qHTS assay to identify small molecule antagonists of the thyroid receptor (TR) signaling pathway - cell viability counter screen (AID 743064). Also: nearly all actives have a fitted effect of over 50% in size. Also: potency is read from the fitted curve at half-maximal effect. In a few lines:
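Plate GH3.TRE-Luc cells; incubate 4 h at 37 °C; add compound, then T3 to 1 nM final; incubate 23.5 h; add CellTiter-Fluor; incubate 30 min at 37 °C, 5% CO2; read fluorescence.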
Background: qHTS replaces the single test concentration by a dilution series.

Assay [2] in a line: qHTS assay to identify small molecule antagonists of the thyroid receptor (TR) signaling pathway (AID 743065). Also: nearly all actives have a fitted effect of over 55% in size. Also: potency is read from the fitted curve at half-maximal effect. In a few lines:
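GH3.TRE-Luc rat pituitary cells (two TREs driving luciferase) were dosed with compound, then stimulated with 1 nM T3 (final) for 23.5 h at 37 C. ONE-Glo luminescence was the read-out, with CellTiter-Fluor fluorescence as the cytotoxicity counter-screen.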

The subject of assay [3] is thyroid hormone receptor (rat, GH3 cells). Nature of the assay: qHTS assay to identify small molecule agonists of the thyroid receptor (TR) signaling pathway (AID 743066; calls by dose curve).
For assay [4], the target named is Estrogen receptor (Homo sapiens) (UniProt P03372). Nature of the assay: qHTS assay to identify small molecule antagonists of the estrogen receptor alpha (ER-alpha) signaling pathway (AID 743069; active = well fitted curve in the direction sought with a large enough effect in the signal ratio in the repeat runs, not every such curve was filed as active; inconclusive = weak or mixed curves, or effect the other way; inactive = no such curve, though single readings can be large or run the other way; the % refers to the signal ratio). An outline of the steps:
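In this cell-based reporter format, GripTite HEK293 cells harbouring ER-alpha-UAS-bla were grown overnight with 2% charcoal-stripped FBS, dosed with DMSO-dissolved compounds, then challenged with 17beta-estradiol. After 18 hr at 37C, beta-lactamase activity was detected by FRET fluorescence.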

Assay [5] in a line: qHTS assay to identify small molecule antagonists of the estrogen receptor alpha (ER-alpha) signaling pathway - cell viability counter screen (AID 743074; calls by dose curve; also: nearly all actives have a fitted effect of over 45% in size; also: potency is read from the fitted curve at half-maximal effect).
In assay [6] the target is Estrogen receptor (Homo sapiens) (UniProt P03372). Nature of the assay: qHTS assay to identify small molecule agonists of the estrogen receptor alpha (ER-alpha) signaling pathway (AID 743075; calls by dose curve; also: potency is read from the fitted curve at half-maximal effect).
Chain of Estrogen receptor (Homo sapiens) (P03372 whole entry, looked up): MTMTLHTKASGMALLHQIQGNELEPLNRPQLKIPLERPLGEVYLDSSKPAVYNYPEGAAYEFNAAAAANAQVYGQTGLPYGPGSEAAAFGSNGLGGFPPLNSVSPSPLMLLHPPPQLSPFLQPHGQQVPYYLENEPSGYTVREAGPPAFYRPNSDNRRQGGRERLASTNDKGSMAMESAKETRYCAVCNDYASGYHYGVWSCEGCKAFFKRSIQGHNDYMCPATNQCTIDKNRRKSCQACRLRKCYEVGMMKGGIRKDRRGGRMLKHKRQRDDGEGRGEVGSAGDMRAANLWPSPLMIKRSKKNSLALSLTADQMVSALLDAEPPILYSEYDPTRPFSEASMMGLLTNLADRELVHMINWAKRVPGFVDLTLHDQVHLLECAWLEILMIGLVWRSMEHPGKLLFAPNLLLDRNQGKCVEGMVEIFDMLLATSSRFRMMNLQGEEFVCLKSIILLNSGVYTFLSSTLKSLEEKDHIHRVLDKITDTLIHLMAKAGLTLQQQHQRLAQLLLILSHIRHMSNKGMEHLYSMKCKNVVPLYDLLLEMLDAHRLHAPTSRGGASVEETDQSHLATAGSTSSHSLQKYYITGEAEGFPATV
For assay [7] the target is unchanged. Nature of the assay: qHTS assay to identify small molecule agonists of the estrogen receptor alpha (ER-alpha) signaling pathway using the BG1 cell line (AID 743079). Also: nearly all actives have a fitted effect of over 20% in size. Also: potency is read from the fitted curve at half-maximal effect.
Assay [8] can be described thus: qHTS assay to identify small molecule antagonists of the estrogen receptor alpha (ER-alpha) signaling pathway using the BG1 cell line (AID 743080; calls by dose curve;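 also: BG1 cells stimulated with 17beta-estradiol alongside compound; series mostly up to about 70 µM; nearly all actives have a fitted effect of over 25% in size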). An outline of the steps:
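After 5 days in phenol-red-free 10% charcoal-stripped FBS medium, BG1-Luc-4E2 cells were seeded, left 24 h at 37 C, co-treated with compounds and 17beta-estradiol for 21.5 h, then assayed for viability and luciferase.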

A short description of assay [9]: qHTS assay to identify small molecule antagonists of the estrogen receptor alpha (ER-alpha) signaling pathway using the BG1 cell line - cell viability counter screen (AID 743081).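 Also: compound given together with 17beta-estradiol as the ER stimulus; series mostly up to about 70 µM; nearly all actives have a fitted effect of over 45% in size.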
Assay [10] concerns the target Aromatase (Homo sapiens) (UniProt P11511). Nature of the assay: qHTS assay to identify aromatase inhibitors (AID 743083). Also: series mostly up to about 70 µM; nearly all actives have a fitted effect of over 55% in size.

Chain of Aromatase (Homo sapiens) (P11511 whole entry, looked up): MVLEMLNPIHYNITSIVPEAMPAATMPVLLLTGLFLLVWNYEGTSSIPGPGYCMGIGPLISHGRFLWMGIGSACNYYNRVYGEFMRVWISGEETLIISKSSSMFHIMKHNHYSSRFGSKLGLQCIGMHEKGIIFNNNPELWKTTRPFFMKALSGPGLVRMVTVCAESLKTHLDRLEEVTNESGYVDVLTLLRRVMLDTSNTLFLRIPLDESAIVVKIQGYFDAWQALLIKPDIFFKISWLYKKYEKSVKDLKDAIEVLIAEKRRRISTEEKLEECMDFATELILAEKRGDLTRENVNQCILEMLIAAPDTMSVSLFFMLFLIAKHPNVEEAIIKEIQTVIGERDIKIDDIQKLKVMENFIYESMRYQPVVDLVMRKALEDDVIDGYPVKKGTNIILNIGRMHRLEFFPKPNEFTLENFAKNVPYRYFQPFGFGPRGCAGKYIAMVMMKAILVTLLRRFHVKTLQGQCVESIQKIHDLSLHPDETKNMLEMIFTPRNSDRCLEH

Regarding `C[C@H]1O[C@H](OC2[C@@H](O)[C@@H](O)C(O)[C@H](O)[C@H]2O)[C@@H](N)C[C@@H]1N=C(N)C(=O)O` (some centres undefined), the Potency result in [1], in assay [2], in assay [3], in [4], in [5] and in [6] was “inactive” throughout. Also, the Potency entry in [7], in [8], in assay [9] and in assay [10] was “inactive” each time.
On to `CCCC1CCCCN1` (centres undefined), for which the Potency entry in assay [1], in assay [2], in assay [3], in assay [4], in assay [5] and in [6] was “inactive” throughout. Besides, the Potency result in [7], in [8], in [9] and in [10] was “inactive” in each case.
Take `CCC(C)Cl` (centres undefined): the Potency result in assay [1], in [2], in assay [3], in assay [4], in assay [5] and in [6] was “inactive” in each case. Moreover, the Potency entry in assay [7], in assay [8], in assay [9] and in assay [10] was “inactive” throughout.
`CCCC(C)(COC(N)=O)COC(=O)NC(C)C` (centres undefined): the Potency result in assay [1], in [2], in assay [3], in [4], in [5] and in assay [6] was “inactive” throughout. Also, the Potency entry in assay [7], in assay [8], in assay [9] and in assay [10] was “inactive” in each case.
With `c1ccc2c(c1)sc1ccccc12`, the Potency result in assay [1], in [2], in assay [3], in assay [4], in assay [5] and in assay [6] was “inactive” throughout. Moreover, the Potency result in assay [7], in assay [8], in assay [9] and in assay [10] was “inactive” each time.
Turning to `FC(Cl)(Cl)C(F)(Cl)Cl`, the Potency result in [1], in [2], in [3], in [4], in assay [5] and in assay [6] was “inactive” in each case. Moreover, the Potency result in assay [7], in assay [8], in assay [9] and in assay [10] was “inactive” each time.
For `CC(C)(C)NCC(O)c1ccccc1Cl` (centres undefined), the Potency result in [1], in [2], in assay [3], in assay [4], in assay [5] and in [6] was “inactive” throughout. In addition, the Potency entry in [7], in [8], in assay [9] and in assay [10] was “inactive” in each case.
`CCCC[N+]1(C)[C@@H]2CC(OC(=O)[C@H](CO)c3ccccc3)C[C@H]1[C@@H]1O[C@@H]12` (some centres undefined): the Potency entry in assay [1], in assay [2], in [3], in assay [4], in assay [5] and in [6] was “inactive” throughout. The Potency result in [7], in assay [8], in [9] and in assay [10] was “inactive” throughout.
For `CC(C)c1ccc(OP(=O)(Oc2ccc(C(C)C)cc2)Oc2ccc(C(C)C)cc2)cc1`, the Potency is 54.9 µM (active) and 68.6 µM (active) and 30.6 µM (active) in assay [1]; 54.9 µM (active) and 54.5 µM (active) and 30.6 µM (active) in assay [2]; 2.75 µM (active) and 6.85 µM (active) in [7]. Moreover, the Potency entry in assay [3], in assay [4], in [5], in [6], in assay [8] and in [9] was “inactive” throughout. The Potency result in assay [10] is “inactive”.
On to `CCCBr`, for which the Potency entry in assay [1], in [2], in assay [3], in [4], in assay [5] and in assay [6] was “inactive” throughout. In addition, the Potency result in assay [7], in [8], in [9] and in [10] was “inactive” throughout.
With `CN[C@@H](C)[C@H](O)c1ccccc1`, the Potency entry in [1], in [2], in assay [3], in assay [4], in assay [5] and in [6] was “inactive” throughout. For the same compound, the Potency result in assay [8], in assay [9] and in assay [10] was “inactive” each time. Besides, in assay [7], the Potency was 26.6 µM (active).
`COc1ccc(C(O)(c2cncnc2)C2CC2)cc1` (centres undefined): the Potency result in [1], in assay [2], in assay [3], in assay [4], in [5] and in assay [6] was “inactive” in each case. In addition, the Potency entry in [7], in assay [8], in assay [9] and in [10] was “inactive” throughout.
Consider `C=C(C)C(=O)OCCCCOC(=O)C(=C)C`, for which the Potency entry in assay [1], in assay [2], in assay [3], in [4], in assay [5] and in assay [6] was “inactive” each time. Besides, the Potency result in assay [7], in assay [8] and in assay [9] was “inactive” in each case.
In the case of `CC(C)(C)c1ccc(CCOc2ncnc3ccccc23)cc1`, the Potency result in assay [1], in assay [2], in [3], in assay [4], in assay [5] and in assay [6] was “inactive” in each case. Moreover, the Potency entry in [7], in assay [8], in assay [9] and in [10] was “inactive” in each case.
As to `CCCCCBr`, the Potency entry in [1], in [2], in assay [3], in [4], in [5] and in [6] was “inactive” each time. For the same compound, the Potency result in assay [7], in assay [8], in assay [9] and in assay [10] was “inactive” in each case.
As to `CC(O)CN1CCN(CC(=O)[O-])CCN(CC(=O)[O-])CCN(CC(=O)[O-])CC1.[Gd+3]` (centres undefined), the Potency result in assay [1], in assay [2], in assay [3], in assay [4], in assay [8] and in assay [9] was “inactive” in each case. The Potency entry in [10] is “inactive”. Besides, the Potency entry was “inactive and 21.3 µM (active)” in assay [5]; “inactive and 23.9 µM [inconclusive] (active)” in assay [6]; “inactive and 5.31 µM (active)” in assay [7].
For the compound `Cc1ccc2c(C)cccc2c1`, the Potency result in assay [1], in [2], in assay [3], in assay [4], in assay [5] and in assay [6] was “inactive” in each case. For the same compound, the Potency result in assay [7], in assay [8], in assay [9] and in [10] was “inactive” in each case.
With `C[N+](C)(C)CC1CO1` (centres undefined), the Potency entry in assay [1], in assay [2], in assay [3], in [4], in assay [5] and in assay [6] was “inactive” throughout. Besides, the Potency entry in assay [7], in [8], in assay [9] and in assay [10] was “inactive” in each case.
As for `OCCSSCCO`, the Potency result in assay [1], in assay [2], in assay [3], in assay [4], in assay [5] and in [6] was “inactive” throughout. Moreover, the Potency entry in assay [7], in [8], in assay [9] and in assay [10] was “inactive” throughout.
For `CON(C)C(=O)Nc1ccc(Cl)cc1`, the Potency entry in assay [1], in assay [2], in assay [3], in [4], in assay [5] and in assay [6] was “inactive” throughout. Also, the Potency entry in assay [7], in [8], in assay [9] and in assay [10] was “inactive” throughout.
In the case of `CCSCc1ccccc1OC(=O)NC`, the Potency result in assay [1], in assay [2], in [3], in assay [4], in assay [5] and in [6] was “inactive” in each case. For the same compound, the Potency result in [7], in assay [8], in [9] and in assay [10] was “inactive” each time.
Turning to `CCCC[N+](CCCC)(CCCC)CCCC`, the Potency entry in [1], in assay [2], in assay [3], in [4], in assay [5] and in assay [6] was “inactive” throughout. Further, the Potency result in [7], in [8], in [9] and in [10] was “inactive” throughout.
Consider `CN(C1CCCCC1)C1CCCCC1`, for which the Potency result in assay [1], in [2], in assay [3], in assay [4], in [5] and in assay [6] was “inactive” throughout. Moreover, the Potency result in [7], in assay [8], in [9] and in [10] was “inactive” in each case.
